Assay [1] concerns the target T1, ETS1 (UniProt P14921).
T1 sequence: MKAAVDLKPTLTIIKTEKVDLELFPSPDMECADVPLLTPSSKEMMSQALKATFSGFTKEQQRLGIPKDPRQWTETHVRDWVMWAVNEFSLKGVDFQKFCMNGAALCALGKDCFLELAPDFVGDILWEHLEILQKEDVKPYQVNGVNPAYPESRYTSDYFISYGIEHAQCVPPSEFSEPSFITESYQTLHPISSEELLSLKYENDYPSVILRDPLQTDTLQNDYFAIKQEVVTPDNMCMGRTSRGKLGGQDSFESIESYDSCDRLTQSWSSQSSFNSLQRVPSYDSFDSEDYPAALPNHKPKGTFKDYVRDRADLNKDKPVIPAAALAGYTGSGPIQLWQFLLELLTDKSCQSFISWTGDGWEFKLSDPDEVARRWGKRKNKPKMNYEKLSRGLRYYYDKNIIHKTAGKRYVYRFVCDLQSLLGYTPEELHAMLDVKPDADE
Description: ETS1 binding intensity (PBM fluorescence), ETS1 alone (arbitrary fluorescence units); higher = stronger binding. The following applies: ETS1 concentration 1 nM; RUNX1 concentration 0 nM.

In assay [2] the target is T1, ETS1. The assay is described as follows: ETS1 binding intensity (PBM fluorescence) in presence of RUNX1, normalised to ETS1-only experiment (arbitrary fluorescence units); higher = stronger binding. The following applies: ETS1 concentration 1 nM; RUNX1 concentration 25 nM.
For assay [3], the target named is T1, ETS1. Description: TF binding intensity (PBM fluorescence), negative control probe (arbitrary fluorescence units); higher = stronger binding. The method, then:
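gcPBM negative-control 36-bp genomic probes lacking TF binding sites. Each was incubated with recombinant human ETS1 or RUNX1 alone and detected by antibody fluorescence. Values are medians over replicate spots (4 spots for the ETS1-RUNX1 arrays, 3 for the ETS1-ETS1 array). The probes sit in constant array flanks that are not printed.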

This note sets out measurements from the supplement of paper PMC10681739.

Turning to AAAACCTTGTTGAAAGGATGTGGCTTAGCGAGAGGT, the ETS1 binding intensity with ETS1 [1] was found to be 1140; with ETS1 [2], 1820.
The matching figures for CTCCGGGAACAGCGGAAAAGGGACCGCATGAACCTC: 900 and 1470.
The matching figures for GTCCCCCGGAACCGTCTCCTCCCCCGCACGCGCCGC: 516 and 433.
The matching figures for GCACCGTCCCAGCATCCGGACACCACAGCGGCCCTT: 602 and 530.
In the case of CTGTCAGGATGTTGGCTTGTGAGCCCACAATCCTCT, the ETS1 binding intensity in the assay with ETS1 [1] was found to be 413; with ETS1 [2], 451.
In the case of GGGGCCCCGGATGCACTGAGCGGCTGCGGCGCGGCT, the ETS1 binding intensity in the assay with ETS1 [1] was found to be 613; in the assay with ETS1 [2], 642.
In the same order, the values of TATGACCAGGGGAGGGAAGTGACCACAGCATATCAC are 466 and 823.
On to TTTATCCTTATTTCCTGGCTTCGCCCACAAGCACAG, for which the ETS1 binding intensity with ETS1 [1] was 599; in the assay with ETS1 [2], 625.
In the same order, the values of GTCGGGAAGTAGGCGGGGTGACGTGTGGTTGACGAG are 426 and 546.
In the same order, the values of GCTTTGCAGTTTCCTCTATGGAACACCACACACAGT are 621 and 499.
In the same order, the values of AGCGGCTCCTTCCGGCGGCGCGGGTTCCCTTCCCTC are 624 and 581.
Regarding AAGCTTCCTGGCCCTTTAAAAATGGCGGTTCCGCAC, the figures for the ETS1 binding intensity in the assay with ETS1 [1] and with ETS1 [2] were 519 and 714, respectively.
In the same order, the values of GACTGAGATTTCCTGCCAGCAACCACATGGCTTGTC are 512 and 577.
The matching figures for TCTTTTTATTTCCTGTGCAGTCTCGCCCACAGCACT: 1070 and 1030.
The matching figures for TGCTTAGAACACGGAAACACTGAGGTTTTACTTTGA: 482 and 560.
In the case of ATCAAAGAACGGATATTGCTGTGACACCGCGGGGAC, the values for the ETS1 binding intensity in the assay with ETS1 [1] and with ETS1 [2] were 1380 and 1560, respectively.
The matching figures for GCCGTGAGAAACATCCTGCCTAACCACCTGACTACA: 618 and 678.
The matching figures for AGTTGCTAAGGAAATGACTGCCCGCAGCGCCTGGCC: 423 and 929.
The matching figures for CAGCTAGAGGAAGCGCTTCGCCCGCGAACCACAGGG: 375 and 705.
On to GCCTGCGCTCTTTCCGGTAGCCACAGCCTCGTCTAA, for which the ETS1 binding intensity worked out at 1290 in the assay with ETS1 [1] and 1220 in the assay with ETS1 [2].
In the same order, the values of GGGAGGAAGTGTGAAGGGACTTTTGTGGTGAGTGAT are 549 and 910.
In the same order, the values of GAACTGAAGAAGGCAGGAAGCCACAGGCTCCTGGGT are 1730 and 2280.
The matching figures for CAGCCAGCCAGGAAGCAGGGGCTGCGGGGCTGACAG: 691 and 524.
As for TGGGGTGGGGTGGGAAGTGCCAGCGGTCTGGGTGTC, the ETS1 binding intensity was determined as 537 with ETS1 [1] and 486 with ETS1 [2].
The matching figures for AAGCAGAGCTCAGGATGTGGTGCCGTGCGAGGGCGG: 697 and 847.
Take ATTACATCCGGGCTCCGCGACACGCCCGAACCACAA: the figures for the ETS1 binding intensity with ETS1 [1] and in the assay with ETS1 [2] were 549 and 427, respectively.
The matching figures for GTTTCAGTATTTCCTGGTGCGGCGTACCACACCTAC: 620 and 566.
In the same order, the values of ACAGCATTTCCTGGTGGCCAGATATCTGAGGTTTCA are 426 and 539.
With CTGTCCACATAAGGAAGTTGGGACCACAAGGTCTTT, the ETS1 binding intensity is 870 in the assay with ETS1 [1] and 1350 with ETS1 [2].
In the same order, the values of ACCTCTTCCGAGACCCAAAATGCGCGGTCTGGAGAG are 448 and 328.
CCCGGACCGTTTCCGTGCTGTGGTCCCGGGTTCTGG: the ETS1 binding intensity with ETS1 [1] was determined as 443; with ETS1 [2], 412.
In the same order, the values of AGCCGGAGGCGGAAGGAGCAGCGCTACCGCAGCGTC are 639 and 1130.
The sequence “CCTATTAAATTCAGATTTGCAGTTTGTTTTTTATCA (protein concentration 10 nM)” showed a TF binding intensity with ETS1 [3] of 117.
Turning to CGTAGCGAGGAGCGGAAAACGCGGTAACCAAGGCGG, the ETS1 binding intensity with ETS1 [1] was determined as 732; in the assay with ETS1 [2] it was 1050.
The matching figures for TGAGCCCCAGCAAGGGGAAGTGGTTAACCCAGGGTC: 709 and 1960.
In the same order, the values of TGGGGTTTCCTGGGGAGAAACTTAGCCCTACCACAC are 527 and 485.
The matching figures for GTGCAGGCAATGAGGATGTTGTGGGGGAGACAGGGA: 746 and 732.
GCAGTCGCTAAGGGCGGAAACCACTGTTTGGGAGCT: the ETS1 binding intensity is 2110 with ETS1 [1] and 3180 with ETS1 [2].
GAAAGCACGTGTTTCCTGCGGCTGCACCCCAGCACC: the ETS1 binding intensity amounted to 479 with ETS1 [1] and 386 with ETS1 [2].
For TTTGCACACATCCTGGCCTCCGCCTGACCACCTCCT, the ETS1 binding intensity was determined as 483 in the assay with ETS1 [1] and 586 with ETS1 [2].
The matching figures for GCCACCGTATTTCCGCGTTTTTCGCGGTAGGCGGGA: 465 and 576.
The matching figures for ATACATACAGGATGACATTTGTCCTGTGGGCACCAG: 495 and 515.
Turning to TCGCATAGCCGGGAAGCGCGGTGGAGGTTGTTGGGG, the ETS1 binding intensity in the assay with ETS1 [1] was determined as 428; with ETS1 [2], 473.
In the same order, the values of CTGCTGGGCCCCTTCCTGTCAGCGGTTGCTCTTTAC are 673 and 716.
In the same order, the values of CTGGGGCTGAGGGAGGGATGTGGTGGGGCCCAGGCT are 411 and 521.
In the same order, the values of TAAATACCTCACAGGAAATTTGAGGTTGGATGAGAT are 2010 and 2320.
In the case of GCTGTTTCCTGCTGATAAAAACACCCCACAACTTCA, the results for the ETS1 binding intensity with ETS1 [1] and in the assay with ETS1 [2] were 449 and 510, respectively.
For GCGCAAGGCGCTTCCTCCCCCGCAGCGCGAGCCCCA, the ETS1 binding intensity is 477 with ETS1 [1] and 435 with ETS1 [2].
The matching figures for AATTCCCAGGAAGCACTCGGCAGCCACAAACTGATG: 539 and 483.
Take CTCTTCTTCAGGGTTTCCTGTGGGTACACTGAGAAC: the figures for the ETS1 binding intensity with ETS1 [1] and in the assay with ETS1 [2] were 604 and 602, respectively.
In turn, “TTTCTGTTTTGTTTTATTTTGTTTGTTTTTATTCTG (protein concentration 10 nM)” showed a TF binding intensity with ETS1 [3] of 128.
With TACCGCTGCTTCCTGCCTGCGCGGTGAGCCTGTGCC, the ETS1 binding intensity in the assay with ETS1 [1] turned out to be 829; with ETS1 [2], 802.
The matching figures for TGAAGGAGCGGAAGGGTTGCTTGCAGACCGCACGGT: 574 and 1360.
